From PubChem BioAssay AID1159580 (chemical genetic matrix, 2015)
Hit rate of the full screen: of about 5,500 compounds, about 2,000 (36%) were called active. Another 18% or so got no clear call; they are omitted. Rule as the data show it: active = normalized growth mostly below about 0.91 (no sharp cut-off); inconclusive = no clear call, values can overlap the other calls; inactive = mostly above about 0.92. Some of the results follow.

Assay: chemical genetic growth profiling, strain panel (AID 1159580);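 also: tested at 20 µM; growth read once vehicle control cultures reached saturation at 30 °C; 1 = growth at the plate median or of vehicle wells; lower values mean less growth of the strain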
Conditions: S. cerevisiae deletion strains, growth OD

Measured: normalized growth

CC1(C)Oc2ccc3ccc(=O)oc3c2CC1O (centres undefined)
inactive: locus YAL013W, strain DEP1, hits give low values 0.994 | locus YAL021C, strain ccr4, hits give low values 1 | locus YAL026C, strain drs2, hits give low values 0.967 | locus YAL030W, strain snc1, hits give low values 0.972 | locus YBL061C, strain skt5, hits give low values 0.971 | locus YBR009C, strain hhf1, hits give low values 0.94 | locus YBR021W, strain FUR4, hits give low values 1.02 | locus YBR023C, strain chs3, hits give low values 0.984 | locus YBR171W, strain sec66, hits give low values 0.976 | locus YBR229C, strain ROT2, hits give low values 0.998 | locus YBR231C, strain swc5, hits give low values 0.976 | locus YBR279W, strain paf1, hits give low values 0.987 | locus YCL011C, strain gbp2, hits give low values 0.963 | locus YCL016C, strain dcc1, hits give low values 0.988 | locus YCL029C, strain bik1, hits give low values 1.01 | locus YCL061C, strain MRC1, hits give low values 0.989 | locus YCL069W, strain vba3, hits give low values 0.968 | locus YCR088W, strain abp1, hits give low values 0.986 | locus YDL005C, strain med2, hits give low values 0.975 | locus YDL035C, strain GPR1, hits give low values 0.991 | locus YDL040C, strain nat1, hits give low values 0.979 | locus YDL074C, strain BRE1, hits give low values 1.01 | locus YDL101C, strain DUN1, hits give low values 0.995 | locus YDL134C, strain PPH21, hits give low values 0.974 | locus YDL185W, strain tfp1, hits give low values 1.02 | locus YDL192W, strain arf1, hits give low values 1.02 | locus YDR001C, strain nth1, hits give low values 0.97 | locus YDR069C, strain doa4, hits give low values 0.957 | locus YDR101C, strain arx1, hits give low values 1.02 | locus YDR137W, strain rgp1, hits give low values 0.99 | locus YDR150W, strain NUM1, hits give low values 1.01 | locus YDR159W, strain sac3, hits give low values 0.922 | locus YDR162C, strain NBP2, hits give low values 0.978 | locus YDR195W, strain ref2 0.971 | locus YDR297W, strain sur2, hits give low values 0.971 | locus YDR318W, strain mcm21, hits give low values 0.977 | locus YDR334W, strain swr1, hits give low values 0.982 | locus YDR335W, strain msn5, hits give low values 0.993 | locus YDR388W, hits give low values 1 | locus YDR392W, strain spt3, hits give low values 0.91 | locus YDR502C, strain sam2, hits give low values 0.994 | locus YEL003W, strain gim4, hits give low values 0.977 | locus YEL037C, strain rad23, hits give low values 0.982 | locus YEL061C, strain CIN8 (second series), hits give low values 0.977 | locus YEL061C, strain CIN8, hits give low values 0.992 | locus YER015W, strain faa2, hits give low values 0.968 | locus YER016W, strain bim1, hits give low values 0.996 | locus YER110C, hits give low values 1.01 | locus YER111C, strain swi4, hits give low values 0.982 | locus YER155C, strain BEM2 (second series), hits give low values 0.956 | locus YER155C, strain BEM2, hits give low values 1.01 | locus YER167W, strain BCK2, hits give low values 0.978 | locus YFR010W, strain ubp6, hits give low values 0.972 | locus YGL078C, strain dbp3, hits give low values 0.999 | locus YGL086W, strain mad1, hits give low values 1.04 | locus YGL167C, strain pmr1, hits give low values 0.961 | locus YGL173C, strain kem1, hits give low values 0.975 | locus YGL227W, strain vid30, hits give low values 0.97 | locus YGL240W, strain doc1, hits give low values 0.97 | locus YGL248W, strain PDE1, hits give low values 0.998 | locus YGL253W, strain hxk2, hits give low values 1 | locus YGR078C, strain PAC10, hits give low values 0.999 | locus YGR135W, strain pre9, hits give low values 0.978 | locus YGR252W, strain gcn5, hits give low values 0.928 | locus YHR013C, strain ard1, hits give low values 0.943 | locus YHR027C, strain rpn1, hits give low values 0.973 | locus YHR030C, strain SLT2, hits give low values 1 | locus YHR079C, strain IRE1 (second series), hits give low values 1 | locus YHR094C, strain hxt1, hits give low values 1.02 | locus YHR129C, strain ARP1, hits give low values 1 | locus YHR142W, strain chs7, hits give low values 0.996 | locus YHR200W, strain rpn10, hits give low values 1.01 | locus YIL066C, strain RNR3, hits give low values 1 | locus YIL073C, strain SPO22, hits give low values 1.02 | locus YIL125W, strain kgd1, hits give low values 1.02 | locus YIR030C, strain dcg1, hits give low values 1.01 | locus YJL092W, strain hpr5, hits give low values 0.989 | locus YJL095W, strain BCK1 (second series), hits give low values 0.996 | locus YJL095W, strain BCK1, hits give low values 0.986 | locus YJL115W, strain asf1, hits give low values 0.984 | locus YJL129C, strain trk1, hits give low values 0.977 | locus YJL134W, strain LCB3, hits give low values 1 | locus YJL154C, strain vps35, hits give low values 0.978 | locus YJL164C, strain tpk1, hits give low values 1.01 | locus YJL166W, strain qcr8, hits give low values 0.989 | locus YJL168C, strain set2, hits give low values 1.01 | locus YJL187C, strain SWE1 (second series), hits give low values 1.01 | locus YJL187C, strain SWE1, hits give low values 0.976 | locus YJR043C, strain POL32, hits give low values 0.995 | locus YKL009W, strain mrt4, hits give low values 1.01 | locus YKL068W, hits give low values 0.998 | locus YKL085W, strain MDH1 (second series), hits give low values 1.01 | locus YKL085W, strain MDH1, hits give low values 1.01 | locus YKL160W, strain elf1, hits give low values 1.02 | locus YKR001C, strain vps1, hits give low values 1.03 | locus YKR026C, strain gcn3, hits give low values 0.957 | locus YKR091W, strain srl3, hits give low values 0.965 | locus YLL001W, strain dnm1, hits give low values 0.987 | locus YLL026W, hits give low values 0.977 | locus YLL041C, strain sdh2, hits give low values 0.989 | locus YLR027C, strain aat2, hits give low values 0.982 | locus YLR039C, strain RIC1, hits give low values 0.998 | locus YLR058C, strain SHM2, hits give low values 0.992 | locus YLR102C, strain apc9, hits give low values 1.01 | locus YLR221C, strain rsa3, hits give low values 0.994 | locus YLR258W, strain gsy2, hits give low values 0.971 | locus YLR262C, strain YPT6 (second series), hits give low values 0.989 | locus YLR262C, strain YPT6, hits give low values 0.956 | locus YLR268W, strain sec22, hits give low values 1.05 | locus YLR320W, strain mms22, hits give low values 0.998 | locus YLR330W, strain CHS5, hits give low values 1 | locus YLR342W, strain FKS1 (second series), hits give low values 1.02 | locus YLR342W, strain FKS1, hits give low values 0.973 | locus YLR357W, strain rsc2, hits give low values 0.961 | locus YLR370C, strain arc18, hits give low values 0.976 | locus YLR371W, strain rom2, hits give low values 1.01 | locus YLR384C, strain iki3, hits give low values 0.976 | locus YLR418C, strain cdc73, hits give low values 0.978 | locus YML016C, strain PPZ1, hits give low values 1 | locus YML032C, strain rad52, hits give low values 0.976 | locus YML120C, strain ndi1, hits give low values 0.988 | locus YML124C, strain tub3, hits give low values 0.994 | locus YMR058W, strain fet3, hits give low values 0.979 | locus YMR078C, strain ctf18, hits give low values 1.02 | locus YMR125W, strain sto1, hits give low values 0.935 | locus YMR129W, hits give low values 0.966 | locus YMR205C, strain PFK2, hits give low values 0.941 | locus YMR223W, strain ubp8, hits give low values 0.996 | locus YMR231W, strain pep5, hits give low values 0.977 | locus YMR307W, strain GAS1, hits give low values 1.04 | locus YNL067W, strain RPL9B, hits give low values 1 | locus YNL071W, strain lat1, hits give low values 0.988 | locus YNL209W, strain ssb2, hits give low values 0.965 | locus YNL233W, strain BNI4, hits give low values 1 | locus YNL248C, strain rpa49, hits give low values 1.02 | locus YNL250W, strain rad50, hits give low values 1.01 | locus YNL271C, strain bni1, hits give low values 1.01 | locus YNL298W, strain CLA4, hits give low values 1 | locus YNL307C, strain MCK1, hits give low values 1.02 | locus YNL322C, strain KRE1 (second series), hits give low values 0.967 | locus YNR049C, strain mso1, hits give low values 0.97 | locus YNR052C, strain pop2, hits give low values 1.02 | locus YOL006C, strain TOP1, hits give low values 1.02 | locus YOL012C, strain htz1 0.905 | locus YOL147C, strain pex11, hits give low values 1 | locus YOR001W, strain rrp6, hits give low values 1.02 | locus YOR061W, strain CKA2, hits give low values 1 | locus YOR069W, strain VPS5, hits give low values 1 | locus YOR070C, strain gyp1, hits give low values 0.987 | locus YOR080W, strain dia2, hits give low values 0.975 | locus YOR083W, strain WHI5, hits give low values 1.03 | locus YOR106W, strain vam3, hits give low values 0.995 | locus YOR136W, strain idh2, hits give low values 1.01 | locus YOR144C, strain elg1, hits give low values 1 | locus YOR184W, strain ser1, hits give low values 0.988 | locus YOR265W, strain rbl2, hits give low values 0.987 | locus YOR270C, strain vph1, hits give low values 1.02 | locus YOR290C, strain snf2, hits give low values 0.924 | locus YOR316C, strain cot1, hits give low values 1 | locus YPL051W, strain arl3, hits give low values 1.02 | locus YPL078C, strain atp4, hits give low values 1 | locus YPL106C, strain sse1, hits give low values 0.95 | locus YPL240C, strain hsp82, hits give low values 0.974 | locus YPL241C, strain CIN2, hits give low values 0.996 | locus YPR119W, strain clb2, hits give low values 0.997 | locus YPR141C, strain kar3, hits give low values 1.01 | locus YPR163C, strain tif3, hits give low values 1.01 | locus YPR167C, strain met16, hits give low values 1 | strain wtn01, hits give low values 1.05
